Many of the other results were omitted from the sample, so hits are more common in it than they were.
Pf Dd2 inh: qHTS Primary assay for Inhibitors of Plasmodium falciparum Dd2 growth in vitro; Potency, µM (top dose mostly 28.9 µM), actives largely listed as inhibitors; 4.3% of 120,000 active; AID 1347417, 2020; P. falciparum Dd2 growth, SYBR Green, 72 h; active means well fitted inhibition curve with a large enough effect; further: nearly all actives have a fitted effect of over 65% in size
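Readout: SYBR Green fluorescence, 485 nm excitation, 535 nm emission, after ~16 h lysis at 37C. Before that, Dd2-infected red cells (2.5% hematocrit) grew 72 h with compound, 29 uM top final concentration.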
Large screens that a line does not name were inactive.

Cc1cc(Nc2cccc(C(=O)O)c2)n2nc(C)nc2n1	none
CCC(CC)c1cc([C@H]2CN3CC[C@H]2C[C@@H]3CNC(=O)Cc2cccs2)nc(-c2ccncc2)n1	Pf Dd2 inh 0.71µM
COCC1CN(C(C)=O)CC12CCN(Cc1ccccc1C(F)(F)F)CC2 (configuration not stated)	none
COCCOC1CCN(C(=O)Cc2cccc(F)c2)CC1	none
Cc1nnc(N2CCC(C(=O)NCCc3ccccc3Cl)CC2)c2nn(-c3ccccc3)c(C)c12	Pf Dd2 inh 11µM
CN(Cc1ccc(F)cc1)CC1CCCCC1	none
CCOC(=O)c1c(C)n(-c2ccccc2)c2ccc(OC(=O)COc3ccccc3)cc12	none
Cc1cc(C)cc(NC(=O)CN2C(=O)CN=C(c3ccccc3)c3cc(Cl)ccc32)c1	none
Cc1oc(C(O)c2ccccc2)nc1C(=O)Nc1ccc(C(=O)Nc2ccccc2)cc1 (configuration not stated)	none
Cc1cn2nc(C(=O)NC3CCCCC3)cc2c(N2CCCC2)n1	Pf Dd2 inh 10µM
CC(C)(C)c1ccc(C(=O)NC(Cc2c[nH]c3ccccc23)C(=O)OCC(=O)c2ccc(Cl)cc2)cc1 (configuration not stated)	none
COc1ccccc1CCNC(=O)C1CCN(c2nnc(C)c3c(C)n(-c4ccc(C)cc4)nc23)CC1	Pf Dd2 inh 6.3µM
CCCS(=O)(=O)N1CC(n2cc(C(=O)NCC3CC3)nn2)C1	none
COc1ccc(C(=O)N2CCn3c(nnc3-c3ccc(OC)cc3)C2)cc1	none
Cc1cc2n(n1)CCCN2C(=O)Nc1ccccc1F	none
COc1cc2c(cc1OCc1ccccc1)NC(=O)C21CCN(c2ncccn2)CC1	Pf Dd2 inh 4.47µM
COc1ccc(NC(=O)N2CCC3(CC2)CC(N(C2CC2)S(C)(=O)=O)CCO3)cc1 (configuration not stated)	none
Cc1ccc2nc3n(c2c1)[C@@H](CNCc1ccccc1)COC3	none
Cc1ccc(-c2c(C(=O)N(C)Cc3ccccc3)oc(=O)c3ccccc23)cc1	none
CSc1cccc(NC(=O)Nc2ccccc2OCc2cc(=O)n3cc(C)ccc3n2)c1	none
O=C1c2cc(N3CCOCC3)nc(-c3cccc(O)c3)c2CN1CC(F)(F)F	Pf Dd2 inh 2.82µM
O=S(=O)(NCc1ccc(F)cc1)c1ccc(N2CCCCS2(=O)=O)cc1	none
O=C(c1nccc2ccccc12)N1CCC2(CC1)CC(CO)N(C(=O)c1ccccc1)C2 (configuration not stated)	none
COc1ccc(C(=O)N2CCN(Cc3cc(=O)n4nc(-c5ccccc5C)sc4n3)CC2)cc1OC	none
CN(CCC(O)c1ccccc1)Cc1cn(-c2ccccc2)nn1 (configuration not stated)	Pf Dd2 inh 8.9µM
O=C(Nc1cccc2ccccc12)O[C@@H]1CO[C@H]2[C@@H]1OC[C@@H]2NC(=O)c1cccs1	none
COc1cccc(CNC(=O)c2cc3n(n2)CCCN(Cc2ccc(C)cc2)C3=O)c1OC	none
Cc1cnc(CC2CCN(C(=O)C3CCCC3)C2)n1CC1CC1 (configuration not stated)	none
CC(=O)N1CCCN(C(=O)c2cnc3c(c2)N(Cc2ccccc2)CCC3)CC1	none
N#Cc1ccc2nc(CO[C@H]3CN(C(=O)c4cccnc4)C[C@H]3F)[nH]c2c1	none
NS(=O)(=O)c1ccc(CNc2nccc(-c3cccnc3)n2)cc1	none
FC(F)(F)Oc1ccc(Nc2cnc3ccc(N4CCOCC4)nn23)cc1	Pf Dd2 inh 11.2µM
COc1ncccc1Nc1cnc2ccc(N(C)C)nn12	none
CCCC(=O)N1CCCN(C)c2ccccc21	none
O=c1n(CC2CC2)nc2n1CCC(NS(=O)(=O)c1cccnc1)CC2 (configuration not stated)	none
Cn1c(=O)c2c(nc(Oc3ccccc3)n2Cc2c(Cl)cccc2Cl)n(C)c1=O	none
CCOCCCNc1nc2ccccc2n2c(CC)nnc12	none
COc1ccc(-c2nnc(SCC(=O)N(C)Cc3ccccc3)o2)cc1OC	none
O=C(c1ccccc1)N1CCc2c(n(Cc3ccccc3)n(-c3ccccc3)c2=O)C1	none
O=C1Nc2ccccc2C12CCN(Cc1ccc(C(F)(F)F)cc1)CC2	Pf Dd2 inh 13µM
COc1ccc(C(=O)NC[C@H]2O[C@@H](CC(=O)N(C)Cc3ccccc3)[C@H](O)[C@@H]2O)cc1	none
COCC(=O)N1CCC2(CC1)C(=O)Nc1cc(Oc3ccccc3)c(OC)cc12	none
COc1cccc2cc(-c3nc4sc5c(c4c(=O)[nH]3)CCC(C(C)(C)C)C5)c(=O)oc12 (configuration not stated)	none
CC1CCCCN1CCCNC(=O)Cn1ncc2c3ccccc3n(Cc3ccccc3)c2c1=O (configuration not stated)	none
CC(C)CNC(=O)Nc1cccc(-c2ccc(N3CCC(C)CC3)nn2)c1	none
Cc1ncsc1CN1CC(N(C2CCOCC2)S(C)(=O)=O)C1	none
COc1cccc(Nc2cnc3ccc(N4CCOCC4)nn23)c1	none
O=C(NCC1CC1)c1cc(C2CC2)nc2onc(C3CCNCC3)c12	none
CN(C)c1ccc(CN2CCc3nc(N4CCN(c5ccccn5)CC4)ncc3C2)cc1	Pf Dd2 inh 13µM
Cc1ccccc1CNC(=O)C(=O)NCC(c1cccs1)S(=O)(=O)c1ccc(Cl)cc1 (configuration not stated)	none
Nc1nc(CCCNC(=O)C2CC(=O)N(Cc3ccccn3)C2)cs1 (configuration not stated)	none
COc1ccccc1N1CCN(c2ncc3c(n2)CCN(Cc2ccccc2C)C3)CC1	none
Cc1ccc(CNC(=O)N2C[C@@H](C(N)=O)[C@H](c3n[nH]c(C)n3)C2)cc1	none
Cc1ccc(Cl)cc1NC(=O)Cn1c(=O)n(CCCS(=O)(=O)C2CCCCC2)c(=O)c2ccccc21	none
CCC1(N2CCN(C(=O)COc3ccc(Cl)cc3C)CC2)CCN(C(=O)NC)C1 (configuration not stated)	none
CCc1cnc(N2CCC3(CC2)C(=O)Nc2cc(OCc4ccccc4)c(OC)cc23)nc1	none
O=C(Cc1ccccc1)N1Cc2ccccc2CC2(CCCN2Cc2ccncc2)C1 (configuration not stated)	Pf Dd2 inh 8.9µM
CN1CCC(N(C)CC2CCCN(CCc3ccc(F)cc3)C2)CC1 (configuration not stated)	Pf Dd2 inh 8.9µM
COc1ccc(S(=O)(=O)c2cn(Cc3ccccc3)c3cc(F)c(F)cc3c2=O)cc1	none
CS(=O)(=O)N1CCCN(C(=O)Cc2cccs2)c2ccccc21	none
COc1ccccc1CNC(=O)CCNS(=O)(=O)c1ccc2c(c1)CCCC(=O)N2	none
CCN(CC)C(=O)C1CCN(c2nnc(C)c3c(C)n(-c4ccc(Cl)cc4)nc23)CC1	none
CC(CCCC(C)(C)O)n1cnc(-c2ccccc2)c1-c1ccc(CO)o1 (configuration not stated)	none
CCCn1cc(S(=O)(=O)c2ccc(C)c(C)c2)c(=O)c2cc(F)c(N3CCCCC3)cc21	none
CCOc1ccc(-c2ccc(NS(=O)(=O)c3ccc(C)cc3)cc2)nn1	Pf Dd2 inh 10µM
COc1cc(C2NC(=O)c3c(sc4c3CCN(C)C4)N2)cc(Br)c1OC(=O)c1ccc(C)cc1 (configuration not stated)	none
CC1(c2ccccc2)N(Cc2ccccc2)C(=O)OC12CCN(C(=O)COc1ccccc1)CC2 (configuration not stated)	none
NC(=O)[C@@H](Cc1ccccc1)NC(=O)C1=C[C@@H](NC(=O)CC2(CC(=O)O)CCCC2)[C@@H](O)[C@H](O)C1	none
CCCOc1ccc(CN2CCC(C3CCN(C(C)=O)CC3)C2)cc1 (configuration not stated)	none
COc1cccc(CN2C(=O)OC3(CCN(Cc4c[nH]c5ccccc45)CC3)C2(C)c2cccnc2)c1 (configuration not stated)	Pf Dd2 inh 0.79µM
COc1ccc(CNc2nc3c(S(=O)(=O)c4ccccc4)nnn3c3ccc(Cl)cc23)cc1	none
CN1CCC(C(=O)N2Cc3ccccc3CC3(CCN(C)C3)C2)CC1 (configuration not stated)	none
O=C(O)CCC(=O)N1Cc2ccccc2CC2(CCCN2Cc2ccncc2)C1 (configuration not stated)	none
Fc1ccc(CN2CC(Oc3ccc4c(c3)OCO4)C2)cc1	none
